From PubChem BioAssay AID1476 (National Center for Advancing Translational Sciences (NCATS), 2009)
About 4,500 (2.2%) of roughly 200,000 compounds were called active. Another 12% or so got no clear call; they are omitted. Only a selection was taken, and actives are over-represented in it overall. A number with no mark means an inactive call. Calls come from the whole dose curve; as a rule, active = well fitted inhibition curve with a large enough effect; inconclusive = small, poorly fitted or top-dose-only effect, or effect the other way; inactive = flat fitted curve, though single readings scatter.

Biological target: Cruzipain (Trypanosoma cruzi) (UniProt P25779)
Sequence (P25779 123-467 limits assumed): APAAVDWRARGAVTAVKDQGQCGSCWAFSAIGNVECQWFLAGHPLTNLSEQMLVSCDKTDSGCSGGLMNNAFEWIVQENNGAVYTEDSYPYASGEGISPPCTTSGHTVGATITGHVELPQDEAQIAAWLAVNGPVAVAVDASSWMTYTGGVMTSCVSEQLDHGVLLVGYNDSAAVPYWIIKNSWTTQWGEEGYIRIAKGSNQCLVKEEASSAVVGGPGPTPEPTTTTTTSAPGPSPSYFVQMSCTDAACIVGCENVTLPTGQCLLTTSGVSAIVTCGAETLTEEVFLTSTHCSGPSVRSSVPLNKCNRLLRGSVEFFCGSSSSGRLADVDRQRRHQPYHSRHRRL
Experiment: qHTS Assay for Promiscuous and Specific Inhibitors of Cruzain (without detergent); note: nearly all actives have a fitted effect of over 40% in size;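 for max response, negative = inhibition: plate controls were enzyme without inhibitor for no effect and buffer without enzyme for full effect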
Details: purified cruzain, Z-FR-AMC fluorescence, no detergent
Outline: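 Detergent-free condition (0.00005% Triton X-100) in acetate buffer pH 5.5 with DTT. 1.5 nM enzyme and compound were pre-mixed 15 min, then 2 uM Z-FR-AMC substrate added; reaction progress from fluorescence change between first and third reads (60 s).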
Potency is the fitted concentration of half-maximal effect.

Structure (SMILES)	max response, negative = inhibition [%]	Potency
CCOC(=O)c1c(NC(=S)Nc2ccccc2C)sc2c1CCC2	-25.8	–
Cc1cc(C)cc(NS(=O)(=O)c2cc3c(cc2C)NC(=O)CO3)c1	6.94	–
O=C(Nc1nc2c(s1)CCCC2)c1ccccc1F	-4.21	–
COc1ccc(S(=O)(=O)N2CCN(c3ncnc4c(-c5ccccc5)nsc34)CC2)cc1	–	20 µM (active)
Cc1cccc(CNC(=O)c2cnc3sc(N4CCCCC4)nn3c2=O)c1	13.2	–
Cc1nc(NC(=O)CN(C)S(=O)(=O)c2ccc(Cl)cc2)sc1C	-3.63	–
CC(=O)N1CCCc2ccc(NS(=O)(=O)c3ccc(F)cc3F)cc21	8.5	–
CCOc1ccccc1Nc1nnc(SCc2ccc(C(=O)OC)o2)s1	2.33	–
COC(=O)c1sccc1N/N=C(\C)c1ccc(F)c(Cl)c1	–	20 µM (active)
CCc1nn(CCCC(=O)NCc2ccccc2OC)c(=O)c2cc3occc3n12	-6.49	–
COc1ccccc1N1CCN(c2ncnc3onc(-c4cccc(Cl)c4)c23)CC1	9.06	–
COc1ccc(-c2oc3cc(OC)ccc3c2C(=O)c2ccc(C#N)cc2)cc1	–	12.6 µM (active)
NC(=O)CSc1nc2c(oc3ccccc32)c(=O)n1Cc1ccccc1	1.12	–
COc1cc(-c2nnn(CC(=O)NCc3ccccc3)n2)cc(OC)c1OC	25.6	–
Cc1nn2c(=O)cc(COC(=O)CNC(=O)c3ccc(F)cc3)nc2s1	-12.1	–
O=C(/C=C/Nc1ccccc1)c1cnc(-c2ccccc2)s1	–	12.6 µM (active)

Structure (SMILES)	max response, negative = inhibition [%]	Potency
COc1ccc(OC)c(CNC(=O)Cn2nc(C)c3c(C)n(-c4ccccc4)nc3c2=O)c1	-8.59	–
Cc1ccccc1CNC(=O)CCCn1nc(C)c2sc3ccccc3c2c1=O	–	25.1 µM (active)
CCOC(=O)c1c(NC(=O)/C=C/c2ccco2)sc(C)c1C	-4.04	–
COc1cccc(C(=O)c2sc3nc(-c4ccccc4)cc(C(F)(F)F)c3c2N)c1	-13.2	–
Cc1nc(-c2ccccc2)sc1C(=O)/C=C/c1ccccc1	3.75	–
Cc1ccc(NC(=O)CSc2nc3ccccc3c3nc(CCn4cncc4C)nn23)cc1F	6.2	–
Cc1cccc(OCCCC(=O)Nc2sc3c(c2C(N)=O)CCC(C)C3)c1 (stereo unspecified)	14.1	–
O=C(COc1ccc(/C=N/NC(=O)c2ccc(O)cc2)cc1)Nc1ccc([N+](=O)[O-])cc1	-9.42	–
Cc1nn(C)c2c1c(C(F)(F)F)cc(=O)n2C(C)C(=O)NCc1ccc(Cl)cc1 (stereo unspecified)	-3.11	–
CC(C)(C)C(=O)c1cnc(Nc2ccccc2)s1	-10.8	–
Cc1cc(C)cc(NC(=O)CSc2nc(=O)n(CCN3CCOCC3)c3c2CCC3)c1	-7.74	–
CCOc1cccc(CNC(=O)c2ccc(N3CCCC3)c(NC(=O)Nc3ccccc3CC)c2)c1	-7.71	–
O=C1Nc2ccccc2C12Nc1ccccc1S2 (stereo unspecified)	–	25.1 µM (active)
Cc1ccccc1CNC(=O)C1CCCN(S(=O)(=O)N(C)c2ccc(F)cc2)C1 (stereo unspecified)	7.13	–
CCCc1cc(=O)[nH]c(SCC(=O)c2cc(C)n(CCC)c2C)n1	-4.28	–
